For 40 compounds, Percent Effect results are on record in ChEMBL document CHEMBL3988442, “University of Dundee, Small-Polar-MMV Screening Library” (2021).

Structures are written as SMILES.

This test addresses AMP-activated protein kinase, AMPK (Homo sapiens) (UniProt P54646+O43741+P54619+Q9UGJ0+Q9Y478+Q13131+Q9UGI9). In words: AMP-dependent Kinase enzyme assay. An in vitro enzyme assay that detects ADP turnover that is directly proportional to AMPK activity. This uses naive AMPK that is activated during the assay with MK-8722. The format is functional. Details: scale not given: direction of the effect not stated beside the values. To be noted: 30 µM.
Take `Cc1cnn(CCCNC(=O)NC(C)C(=O)Nc2ccccc2)c1` (stereo not given): the Percent Effect was 4.78%.
Turning to `CCOc1ccccc1C(=O)NCc1nncn1C1CC1`, the Percent Effect was -9.44%.
The same measure for `Cc1cc(NC(=O)CO)nn1-c1ccc(Cl)cc1Cl`: -3.56%; for `CC1CCN(CCNC(=O)c2sccc2C2CC2)CC1`: 5.67%; for `CS(=O)(=O)CCCNc1cccc(COC2CCCCC2)c1`: -2.55%.
Consider `CC(=O)N[C@H]1CCN(C(=O)c2cc(Cn3cnc4ccccc43)[nH]n2)C1`, for which the Percent Effect was -3.06%.
As to `CCCC1(CO)CCCN(C(=O)CN2CCN(CC)CC2)C1` (stereo not given), the Percent Effect was -3.5%.
With `CC(C)COc1cncc(N2CCCN(c3ncccn3)CC2)n1`, the Percent Effect came out at 65.1%.
Take `CN(C1CCCCC1)S(=O)(=O)NCC1Cc2ccccc2O1` (stereo not given): the Percent Effect was -9.03%.
Then `Cc1noc(CS(=O)(=O)c2cc(F)ccc2F)n1`, with -0.296%.
Then `CCN(CC)S(=O)(=O)c1cc(Br)ccc1OC`, with -4.57%; and `CCc1ccc(-c2noc(Cn3nc(C(N)=O)ccc3=O)n2)cc1`, with -8.7%.
For the compound `Cc1noc(C)c1CNCC1CNc2ccnn2C1` (stereo not given), the Percent Effect is -0.962%.
Consider `CCc1ncc2c(n1)CN(c1nnc(C)c(C)c1C#N)CC2`, for which the Percent Effect was -14.7%.
Regarding `COc1c(C)cnc(CN2CCn3c(nnc3C(C)C)C2)c1C`, the Percent Effect came out at 22%.
Consider `COc1cccc(-c2ncc(CN3CC[C@H](CO)[C@@H](O)C3)s2)c1`, for which the Percent Effect is -0.478%.
Turning to `CCCn1nc(C)c(CN2CC3(CCOC3)CCC2=O)c1C` (stereo not given), the Percent Effect is 1.7%.
Take `Cn1cc(CCCN2CCCC(c3cc(C(F)(F)F)[nH]n3)C2)cn1` (stereo not given): the Percent Effect is -0.434%.
`O=C1NC(C(=O)NCc2cccnc2Oc2ccccc2F)CO1` (stereo not given): the Percent Effect is 4.53%.
For the compound `Cc1cc(-c2cnc(N3CCSCC3)nc2C(C)C)on1`, the Percent Effect worked out at 16%.
As for `CCN(CCNS(=O)(=O)N1CCOCC1)C(=O)OC(C)(C)C`, the Percent Effect is 0.848%.
With `Cc1cc(C(=O)NC2CCN(c3nnc(C)c(C)c3C#N)CC2)no1`, the Percent Effect was -21.4%.
In the case of `OCc1csc(N2C[C@@H](CN3CCCCCC3)[C@@H](CO)C2)n1`, the Percent Effect was -3.32%.
The same measure for `CN(Cc1csc(-c2cccs2)n1)CC(O)CO` (stereo not given): 5.86%; for `COCc1nc2cc3c(cc2c(=O)o1)OCCCO3`: -7.41%.
For `Fc1cccc(-c2n[nH]cc2-c2nc(CN3CCOCC3)no2)c1`, the Percent Effect is 5.95%.
As for `CN(CCc1cccc2ccccc12)Cc1nc(N)nc(N(C)C)n1`, the Percent Effect was -2.41%.
For the compound `CC(C)NC(=O)CNC(=O)c1csc(Cc2ccccc2F)n1`, the Percent Effect was 4.46%.
For `CCN(C)C[C@@H]1CN(Cc2cnc3c(S(C)(=O)=O)cnn3c2)C[C@@H]1CO`, the Percent Effect was -11.4%.
Turning to `CCNC(=O)C1CCN(Cc2ccccc2OCC(F)(F)F)CC1`, the Percent Effect is -3.27%.
As to `Cc1nc(C)n(CC2CCCN2c2ncnc3sccc23)n1` (stereo not given), the Percent Effect is 1.91%.
With `COC1CCN(S(=O)(=O)N2CC[C@@](O)(C3CCC3)[C@H](C)C2)CC1`, the Percent Effect was -3.56%.
Then `CCN(Cc1ccc2c(c1)OCO2)c1ncc(S(N)(=O)=O)s1`, with 1.52%.
In the case of `O=C(NC1CCN(Cc2ccc(F)cc2)CC1)c1ccc2c(c1)CCC2`, the Percent Effect is -2.43%.
With `O=C(C1CC1)N1CCCC(C2=Nc3ccccc3S(=O)(=O)N2)C1` (stereo not given), the Percent Effect came to 24.4%.
On to `Cc1c(C(=O)NCCCS(C)(=O)=O)cccc1-c1ccccn1`, for which the Percent Effect stood at 10.6%.
Take `CN(C)c1ncccc1CNC(=O)CCNc1ncccn1`: the Percent Effect is -6.85%.
Then `Cc1[nH]nc(CCC(=O)N2CCc3ncnc(NCCO)c3CC2)c1C`, with 3.08%; and `O=C1CCC2(CCNCC2)CN1Cc1nnc2ccccn12`, with 8.07%.
Regarding `CCCc1nn(Cc2ccc(Br)s2)c(=O)o1`, the Percent Effect amounted to 9.29%.
